From PubChem BioAssay
Activity calls are given as the source filed them.

Tests used:
[1] = binders of probe aFSTL3 on microarray, primary screen, stem cell growth factor project, biochemical, small-molecule microarray, fluorescence 635/667 (AID 1064); settings: higher = more signal;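 also: measures binding of the biotinylated anti-FSTL3 antibody to printed compounds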
[2] = binders from COS7 lysate, DM2A8 probe, primary screen, torsin A project, cell lysate, small-molecule microarray, fluorescence 635/667 (AID 1065); settings: higher = more signal, COS7 lysate expressing mutant human TOR1A
[3] = binders of probe aFGF2 on microarray, primary screen, stem cell growth factor project, biochemical, small-molecule microarray, fluorescence 635/667 (AID 1067); settings: higher = more signal;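 also: measures binding of biotinylated aFGF2 protein to printed compounds on slides; z-score merges feature fluorescence and signal-to-noise across triplicate slides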
[4] = binders of probe aFGF10 on microarray, primary screen, stem cell growth factor project, biochemical, small-molecule microarray, fluorescence 635/667 (AID 1071); settings: higher = more signal;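 also: score merges 667 nm spot intensity and signal to noise from triplicate slides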
[5] = target: Neurogenic locus notch homolog protein 2 (Homo sapiens) (UniProt Q04721); assay: Notch2 binders on small-molecule microarrays, primary screen, biochemical, small-molecule microarray, 635 nm fluorescence, stem cell growth factors (AID 1073); settings: Notch2 binding, higher = more signal
[6] = target: Pro-neuregulin-1, membrane-bound isoform (Homo sapiens) (UniProt Q02297); assay: NRG1 binders on small-molecule microarrays, primary screen, psychiatric disease protein project, biochemical, small-molecule microarray, fluorescence 635/667 (AID 1075); settings: NRG1 binding, 635 nm fluorescence, higher = more signal;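 also: score combines 667 nm spot fluorescence with signal to noise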
Chain of Pro-neuregulin-1, membrane-bound isoform (Homo sapiens) (Q02297 whole entry, looked up, the tested form may be a part, canonical isoform): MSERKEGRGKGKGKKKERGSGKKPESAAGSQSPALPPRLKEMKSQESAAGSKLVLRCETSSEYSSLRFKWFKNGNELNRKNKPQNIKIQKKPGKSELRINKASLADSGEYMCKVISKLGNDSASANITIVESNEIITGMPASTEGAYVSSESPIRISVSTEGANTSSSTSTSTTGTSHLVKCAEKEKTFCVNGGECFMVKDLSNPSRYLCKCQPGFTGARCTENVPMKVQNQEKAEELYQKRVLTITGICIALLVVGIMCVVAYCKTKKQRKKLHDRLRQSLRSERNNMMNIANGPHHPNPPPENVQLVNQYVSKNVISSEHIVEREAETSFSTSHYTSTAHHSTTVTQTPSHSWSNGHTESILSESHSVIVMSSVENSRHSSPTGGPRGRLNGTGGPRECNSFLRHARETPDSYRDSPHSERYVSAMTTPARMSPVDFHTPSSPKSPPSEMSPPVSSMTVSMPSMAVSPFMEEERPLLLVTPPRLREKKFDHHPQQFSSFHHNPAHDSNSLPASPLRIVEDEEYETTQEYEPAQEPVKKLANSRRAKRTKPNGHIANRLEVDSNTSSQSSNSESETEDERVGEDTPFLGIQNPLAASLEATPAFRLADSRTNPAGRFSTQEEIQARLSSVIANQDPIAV

[7] = test system: Neuregulin-1 EGF-like domain; assay: binders of neuregulin-1 EGF-like domain, primary screen, biochemical, small-molecule microarray, 635 nm fluorescence (AID 1081); settings: small-molecule microarray binding, higher = more signal;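 also: binding of the protein to compounds printed on small-molecule microarray slides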
[8] = FRG1 promoter luciferase signal modulators, primary screen, FRG1 inhibition for FSHD, cell-based, C2C12 myotubes, firefly/Renilla luciferase, luminescence (AID 1084); settings: higher = more signal, called active from +8 up or from −8 down
[9] = binders of probe aFST on microarray, primary screen, stem cell growth factor project, biochemical, small-molecule microarray, fluorescence 635/667 (AID 1086); settings: higher = more signal;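 also: score merges 667 nm fluorescence with signal-to-noise of each printed compound spot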
[10] = binders of probe aHhip on microarray, primary screen, stem cell growth factor project, biochemical, small-molecule microarray, fluorescence 635/667 (AID 1087); settings: higher = more signal;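 also: score merges spot fluorescence at 667nm with spot signal to noise ratio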
[11] = test system: PRMT1 (protein arginine N-methyltransferase 1); assay: PRMT1 binders on small-molecule microarrays, primary screen, biochemical, small-molecule microarray, 635 nm fluorescence (AID 1088); settings: small-molecule microarray binding, higher = more signal;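 also: binding of Prmt1 protein to compounds spotted on small-molecule microarray slides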
[12] = yeast growth modulation, basal conditions, primary screen, YJM789 clinical isolate, OD600, 24 h (AID 1089);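 also: growth of clinical yeast isolate S. cerevisiae YJM 789 seeded 1000 cells per well; test concentration not given here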; settings: S. cerevisiae YJM789 growth, higher = more signal, called active from +8 up or from −8 down
[13] = fission yeast growth modulation, primary screen, strain 972, OD600, 24 h, no modulator (AID 1090);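 also: basal condition with compound alone and no growth modifier present; test concentration not given here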; settings: S. pombe 972 growth, higher = more signal, called active from +8 up or from −8 down
[14] = S. cerevisiae growth modulation with rapamycin, primary screen, strain BY4716, OD600, 96 h (AID 1091); settings: higher = more signal, called active from +8 up or from −8 down; also: test concentration not given here
[15] = target: Torsin-1A-interacting protein 2 (Homo sapiens) (UniProt Q8NFQ8); assay: LULL1 binders on small-molecule microarray, primary screen, cell lysate, human LULL1 lysate, 635/667 nm fluorescence (AID 1092); settings: hLULL1 lysate binding, 635 nm fluorescence, higher = more signal;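 also: probe is lysate of COS7 cells overexpressing human LULL1; score merges per-feature 667 nm fluorescence with signal-to-noise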
Chain of Torsin-1A-interacting protein 2 (Homo sapiens) (Q8NFQ8 whole entry, looked up): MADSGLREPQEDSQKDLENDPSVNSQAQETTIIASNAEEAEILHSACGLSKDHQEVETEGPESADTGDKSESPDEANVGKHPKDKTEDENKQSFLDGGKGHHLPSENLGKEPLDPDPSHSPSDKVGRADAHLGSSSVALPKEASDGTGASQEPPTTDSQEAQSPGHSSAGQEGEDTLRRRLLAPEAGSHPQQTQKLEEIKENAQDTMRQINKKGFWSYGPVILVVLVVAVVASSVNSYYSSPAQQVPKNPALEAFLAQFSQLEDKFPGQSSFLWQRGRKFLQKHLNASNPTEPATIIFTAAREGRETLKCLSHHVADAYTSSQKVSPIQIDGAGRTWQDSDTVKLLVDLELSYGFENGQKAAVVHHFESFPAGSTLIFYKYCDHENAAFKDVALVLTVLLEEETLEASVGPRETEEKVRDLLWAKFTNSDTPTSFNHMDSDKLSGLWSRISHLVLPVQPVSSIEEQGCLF

[16] = E. coli growth modulation, two-sided OD650, primary screen, E. coli filamentation project, strain DRC41, 24 h (AID 1093); settings: OD650, 24 h, higher = more signal, called active from +8 up or from −8 down;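 also: MC1000 strain lacking acrAB efflux and sulA so SOS filamentation is blocked; test concentration not given here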
[17] = small-molecule microarray binders of probe aLefty2, primary screen, biochemical, biotinylated probe, 635/667 nm fluorescence (AID 1094); settings: higher = more signal;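 also: score merges spot fluorescence near 667 nm with spot signal-to-noise ratio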
[18] = test system: Noggin (protein binding on small-molecule microarray); assay: Noggin binders on small-molecule microarray, primary screen, biochemical, 635/667 nm fluorescence (AID 1095); settings: 635 nm fluorescence, higher = more signal;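 also: score merges 667 nm feature fluorescence with signal to noise over triplicate slides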
[19] = target: Neurogenic locus notch homolog protein 3 (Homo sapiens) (UniProt Q9UM47); assay: NOTCH3 binders on small-molecule microarray, primary screen, biochemical, 635/667 nm fluorescence (AID 1096); settings: NOTCH3 binding, 635 nm fluorescence, higher = more signal
Chain of Neurogenic locus notch homolog protein 3 (Homo sapiens) (Q9UM47 whole entry, looked up): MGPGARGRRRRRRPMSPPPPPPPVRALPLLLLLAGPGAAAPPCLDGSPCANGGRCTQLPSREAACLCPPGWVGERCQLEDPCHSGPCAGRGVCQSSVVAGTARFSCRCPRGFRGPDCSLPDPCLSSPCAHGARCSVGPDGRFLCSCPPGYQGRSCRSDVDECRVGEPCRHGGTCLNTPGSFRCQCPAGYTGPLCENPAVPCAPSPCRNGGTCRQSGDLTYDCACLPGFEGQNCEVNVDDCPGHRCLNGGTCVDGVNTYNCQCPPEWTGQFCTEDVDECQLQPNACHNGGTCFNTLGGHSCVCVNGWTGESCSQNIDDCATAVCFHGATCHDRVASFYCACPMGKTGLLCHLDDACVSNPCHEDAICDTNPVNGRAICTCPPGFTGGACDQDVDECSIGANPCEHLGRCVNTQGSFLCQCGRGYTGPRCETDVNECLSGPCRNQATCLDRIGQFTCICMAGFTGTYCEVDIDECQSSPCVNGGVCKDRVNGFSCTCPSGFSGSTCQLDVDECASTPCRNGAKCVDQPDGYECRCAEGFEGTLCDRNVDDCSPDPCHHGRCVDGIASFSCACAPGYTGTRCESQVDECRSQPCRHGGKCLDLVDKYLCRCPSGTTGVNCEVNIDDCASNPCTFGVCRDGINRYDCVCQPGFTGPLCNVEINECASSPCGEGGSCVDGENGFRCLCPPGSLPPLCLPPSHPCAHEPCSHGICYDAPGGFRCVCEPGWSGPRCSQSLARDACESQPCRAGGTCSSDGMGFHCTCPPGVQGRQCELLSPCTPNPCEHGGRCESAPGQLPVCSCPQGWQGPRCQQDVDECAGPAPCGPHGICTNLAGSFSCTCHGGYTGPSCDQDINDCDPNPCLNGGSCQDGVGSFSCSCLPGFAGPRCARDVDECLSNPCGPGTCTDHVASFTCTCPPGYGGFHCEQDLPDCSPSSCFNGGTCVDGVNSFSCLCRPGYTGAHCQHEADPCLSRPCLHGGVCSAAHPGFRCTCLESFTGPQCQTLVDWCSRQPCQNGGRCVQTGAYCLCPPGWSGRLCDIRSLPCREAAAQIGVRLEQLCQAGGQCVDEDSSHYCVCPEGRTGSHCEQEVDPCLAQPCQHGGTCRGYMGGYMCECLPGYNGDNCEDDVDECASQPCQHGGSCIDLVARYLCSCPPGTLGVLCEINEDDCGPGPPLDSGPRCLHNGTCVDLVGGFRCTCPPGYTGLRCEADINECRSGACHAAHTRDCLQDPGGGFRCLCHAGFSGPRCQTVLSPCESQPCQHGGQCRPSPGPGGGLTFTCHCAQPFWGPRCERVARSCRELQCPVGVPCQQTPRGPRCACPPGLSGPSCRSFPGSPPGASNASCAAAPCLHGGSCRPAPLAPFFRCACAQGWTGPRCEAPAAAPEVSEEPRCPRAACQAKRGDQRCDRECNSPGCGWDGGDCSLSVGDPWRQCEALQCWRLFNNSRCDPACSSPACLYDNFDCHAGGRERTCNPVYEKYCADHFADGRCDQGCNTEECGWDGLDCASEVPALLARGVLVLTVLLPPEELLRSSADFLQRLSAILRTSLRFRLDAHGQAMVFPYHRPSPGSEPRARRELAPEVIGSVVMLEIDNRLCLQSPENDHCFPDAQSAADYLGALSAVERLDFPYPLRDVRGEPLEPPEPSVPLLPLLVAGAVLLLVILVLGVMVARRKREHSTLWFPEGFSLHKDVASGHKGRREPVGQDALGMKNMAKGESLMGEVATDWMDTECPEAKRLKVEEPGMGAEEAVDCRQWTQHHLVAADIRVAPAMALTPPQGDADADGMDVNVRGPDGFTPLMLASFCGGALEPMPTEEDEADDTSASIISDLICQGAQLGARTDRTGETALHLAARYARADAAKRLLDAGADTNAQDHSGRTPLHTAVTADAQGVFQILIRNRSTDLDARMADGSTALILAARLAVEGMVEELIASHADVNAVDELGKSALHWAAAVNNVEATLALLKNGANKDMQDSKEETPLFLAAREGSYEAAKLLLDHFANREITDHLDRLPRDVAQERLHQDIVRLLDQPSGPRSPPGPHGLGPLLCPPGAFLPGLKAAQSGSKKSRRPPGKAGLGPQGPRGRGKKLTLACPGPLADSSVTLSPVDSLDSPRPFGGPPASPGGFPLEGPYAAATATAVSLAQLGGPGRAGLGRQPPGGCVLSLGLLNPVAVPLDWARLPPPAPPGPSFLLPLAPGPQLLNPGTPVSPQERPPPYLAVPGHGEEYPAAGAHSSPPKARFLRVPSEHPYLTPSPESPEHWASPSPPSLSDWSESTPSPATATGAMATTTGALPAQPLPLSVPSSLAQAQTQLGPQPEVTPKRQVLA

[20] = small-molecule microarray binders of probe aEGFR, primary screen, biochemical, biotinylated probe, 635/667 nm fluorescence (AID 1097); settings: higher = more signal;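 also: probe is a biotinylated anti-EGFR antibody binding compounds printed on slides; score combines fluorescence near 667 nm and signal to noise of each spot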

COc1ccc(C(O)C2C=CC3C(=O)NC(=O)C3N2Nc2ccc(Cl)cc2Cl)c2ccccc12 (stereo not given)
composite z-score [1]: 0.877
composite z-score [2]: 0.433
composite z-score [3]: -0.106
composite z-score [4]: 0.273
composite z-score [5]: 1.02
composite z-score [6]: 0.999
composite z-score [7]: 1.04
z-score [8]: -0.0308 (inactive)
composite z-score [9]: 0.951
composite z-score [10]: -0.216
composite z-score [11]: 1.01
z-score [12]: -10.5 (active)
z-score [13]: -2.63 (inactive)
z-score [14]: 0.126 (inactive)
composite z-score [15]: 2.98
z-score [16]: -0.708 (inactive)
composite z-score [17]: -0.279
composite z-score [18]: -0.494
composite z-score [19]: 1.05
composite z-score [20]: -0.176

CN1C(=O)[C@@H]2[C@@H](CC(COc3ccccc3)=C3[C@@H](CCc4ccccc4)OB(O)C[C@@H]32)C1=O
composite z-score [1]: -0.124
composite z-score [2]: 0.275
composite z-score [3]: -0.0415
composite z-score [4]: 0.121
composite z-score [5]: 0.371
composite z-score [6]: 0.445
composite z-score [7]: 0.56
z-score [8]: -0.799 (inactive)
composite z-score [9]: 0.0157
composite z-score [10]: -0.0994
composite z-score [11]: 0.359
z-score [12]: -0.973 (inactive)
z-score [13]: -0.793 (inactive)
z-score [14]: -0.862 (inactive)
composite z-score [15]: 0.384
z-score [16]: -0.372 (inactive)
composite z-score [17]: -0.205
composite z-score [18]: 0.231
composite z-score [19]: -0.138
composite z-score [20]: -0.15

CC(C)NC(=O)[C@@]1(C)c2ccccc2C(=O)N(Cc2ccccc2)[C@H]1c1ccc(CO)cc1
composite z-score [1]: 0.267
composite z-score [2]: 0.824
composite z-score [3]: -0.169
composite z-score [4]: -0.548
composite z-score [5]: -1.12
composite z-score [6]: 1
composite z-score [7]: 0.814
z-score [8]: -2.47 (inactive)
composite z-score [9]: -0.875
composite z-score [10]: -0.291
composite z-score [11]: 1.53
z-score [12]: -1.46 (inactive)
z-score [13]: 0.138 (inactive)
z-score [14]: -0.932 (inactive)
composite z-score [15]: 3.22
z-score [16]: 1.11 (inactive)
composite z-score [17]: -0.13
composite z-score [18]: -0.644
composite z-score [19]: -0.554
composite z-score [20]: -0.0035

O=C1O[C@@H](c2ccccc2)[C@@H](c2ccccc2)N2[C@@H](c3ccccc3OCCO)[C@]3(C(=O)Nc4ccc(C#CCCO)cc43)[C@@H](C(=O)NC[C@H](O)c3ccccc3)[C@H]12
composite z-score [1]: 0.13
composite z-score [2]: 1.2
composite z-score [3]: 0.277
composite z-score [4]: 0.0012
composite z-score [5]: 0.381
composite z-score [6]: 1.63
composite z-score [7]: 1.36
z-score [8]: -2.14 (inactive)
composite z-score [9]: 0.372
composite z-score [10]: 0.192
composite z-score [11]: 1.54
z-score [12]: 2.3 (inactive)
z-score [13]: -1.71 (inactive)
z-score [14]: 4.29 (inactive)
composite z-score [15]: 3.29
z-score [16]: 0.535 (inactive)
composite z-score [17]: 1.07
composite z-score [18]: 1.37
composite z-score [19]: 0.944
composite z-score [20]: 0.506

COc1ccc([Si](C)(C)[C@H]2[C@H](CCO)O[C@@]3(C(=O)N(Cc4cccc(N(C=O)c5ccccc5)c4)c4ccccc43)[C@@H]2C)cc1
composite z-score [1]: -0.364
composite z-score [2]: 0.35
composite z-score [3]: 0.0155
composite z-score [4]: 1.09
composite z-score [5]: 1.14
composite z-score [6]: 0.97
composite z-score [7]: 1.08
z-score [8]: -0.837 (inactive)
composite z-score [9]: 0.638
composite z-score [10]: -0.236
composite z-score [11]: 1.56
z-score [12]: 1.08 (inactive)
z-score [13]: 0.604 (inactive)
z-score [14]: 10.6 (active)
composite z-score [15]: 2.91
z-score [16]: 2.01 (inactive)
composite z-score [17]: 0.0893
composite z-score [18]: 0.785
composite z-score [19]: 1.07
composite z-score [20]: 0.0004

COCCOC(=O)N1C(=O)[C@@]2(c3cc(C#CCNC(N)=O)ccc31)[C@H](C(=O)Nc1nc3ccccc3s1)[C@H]1C(=O)O[C@H](c3ccccc3)[C@H](c3ccccc3)N1[C@@H]2c1ccccc1OCCO
composite z-score [1]: -0.35
composite z-score [2]: 0.578
composite z-score [3]: -0.0569
composite z-score [4]: 0.475
composite z-score [5]: 0.809
composite z-score [6]: 0.257
composite z-score [7]: 0.635
z-score [8]: 0.36 (inactive)
composite z-score [9]: 0.71
composite z-score [10]: -0.102
composite z-score [11]: 1.56
z-score [12]: 0.236 (inactive)
z-score [13]: 1.81 (inactive)
z-score [14]: 3.17 (inactive)
composite z-score [15]: 1.11
z-score [16]: 1.17 (inactive)
composite z-score [17]: 0.146
composite z-score [18]: 1.14
composite z-score [19]: 0.907
composite z-score [20]: 0.359

CCCC[C@H]1C[C@@H]1[C@@H]1N(C(C)=O)[C@H](c2cccc(OC)c2)CC12CC2
composite z-score [1]: 0.116
composite z-score [2]: -0.303
composite z-score [3]: -0.0235
composite z-score [4]: 0.186
composite z-score [5]: 0.798
composite z-score [6]: -0.106
composite z-score [7]: -0.175
z-score [8]: 1.8 (inactive)
composite z-score [9]: 0.657
composite z-score [10]: -0.0645
composite z-score [11]: -0.383
z-score [12]: -0.872 (inactive)
z-score [13]: -8.39 (active)
z-score [14]: -1.82 (inactive)
composite z-score [15]: 0.755
z-score [16]: -0.563 (inactive)
composite z-score [17]: 0.116
composite z-score [18]: -0.502
composite z-score [19]: -0.27
composite z-score [20]: 0.0192

C=CCC(OC(C)=O)[C@@H]1[C@@H](N(Cc2cccc3ccccc23)C(=O)Cc2ccc(OC)cc2)c2cc(OCCCO)ccc2N1C(=O)Cc1ccc2ccccc2c1 (stereo not given in full)
composite z-score [1]: -0.289
composite z-score [2]: -0.176
composite z-score [3]: -0.14
composite z-score [4]: 0.184
composite z-score [5]: -0.529
composite z-score [6]: 0.906
composite z-score [7]: -0.29
z-score [8]: -1.77 (inactive)
composite z-score [9]: 0.165
composite z-score [10]: -0.364
composite z-score [11]: 0.402
z-score [12]: -0.0978 (inactive)
z-score [13]: 0.374 (inactive)
z-score [14]: -1.51 (inactive)
composite z-score [15]: 0.574
z-score [16]: -0.079 (inactive)
composite z-score [17]: -0.0911
composite z-score [18]: 0.656
composite z-score [19]: -0.87
composite z-score [20]: -0.0828

C=CCNC(=O)[C@H]1[C@@H]2C(=O)O[C@@H](c3ccccc3)[C@@H](c3ccccc3)N2[C@@H](c2ccc(OCCO)cc2)[C@]12C(=O)Nc1ccc(C#CC3(O)CCCCCC3)cc12
composite z-score [1]: 0.604
composite z-score [2]: 0.648
composite z-score [3]: -0.0065
composite z-score [4]: 1.1
composite z-score [5]: 1.54
composite z-score [6]: 1.43
composite z-score [7]: 1.1
z-score [8]: -0.486 (inactive)
composite z-score [9]: 0.229
composite z-score [10]: 0.306
composite z-score [11]: 1.53
z-score [12]: 2.3 (inactive)
z-score [13]: 1.42 (inactive)
z-score [14]: 5.09 (inactive)
composite z-score [15]: 2.11
z-score [16]: 1.61 (inactive)
composite z-score [17]: 0.323
composite z-score [18]: 1.4
composite z-score [19]: 1.08
composite z-score [20]: 0.0432

O=C(NCc1ccccc1)[C@@H]1c2ccccc2C(=O)N(Cc2ccc(OC(F)(F)F)cc2)[C@H]1c1ccc(CO)cc1
composite z-score [1]: 0.85
composite z-score [2]: 0.0787
composite z-score [3]: -0.0784
composite z-score [4]: -0.225
composite z-score [5]: -0.674
composite z-score [6]: 1.19
composite z-score [7]: 0.921
z-score [8]: -1.37 (inactive)
composite z-score [9]: 0.0209
composite z-score [10]: 0.321
composite z-score [11]: 0.594
z-score [12]: -0.347 (inactive)
z-score [13]: -0.753 (inactive)
z-score [14]: -0.574 (inactive)
composite z-score [15]: 2.62
z-score [16]: 0.301 (inactive)
composite z-score [17]: -0.128
composite z-score [18]: -0.262
composite z-score [19]: -0.577
composite z-score [20]: 0.148
